# Data from PubChem BioAssay (EPA / NIEHS).
# Inconclusive results are not listed. Some structures have more than one record in an assay (separate samples or runs), and their calls can disagree. The source made the active and inactive calls. Rule for the calls, unless noted: active = hit-call score of the fitted dose curve at least 0.9, where 1 is the maximum; inconclusive = response in the unintended direction; inactive = score below 0.9.
# Legend:
# [1] = target: mouse Estrogen Receptor alpha (Era), Esr1 (gene 13982) (UniProt P19785); assay: NVS_NR_mERa: NovaScreen (NVS) Nuclear Receptor Binding Assay for mouse Estrogen Receptor alpha (Era) (AID 2283378);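 note: hit means loss of bound radioligand signal relative to DMSO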
# Chain of mouse Estrogen Receptor alpha (Era), Esr1 (gene 13982) (P19785 whole entry, looked up): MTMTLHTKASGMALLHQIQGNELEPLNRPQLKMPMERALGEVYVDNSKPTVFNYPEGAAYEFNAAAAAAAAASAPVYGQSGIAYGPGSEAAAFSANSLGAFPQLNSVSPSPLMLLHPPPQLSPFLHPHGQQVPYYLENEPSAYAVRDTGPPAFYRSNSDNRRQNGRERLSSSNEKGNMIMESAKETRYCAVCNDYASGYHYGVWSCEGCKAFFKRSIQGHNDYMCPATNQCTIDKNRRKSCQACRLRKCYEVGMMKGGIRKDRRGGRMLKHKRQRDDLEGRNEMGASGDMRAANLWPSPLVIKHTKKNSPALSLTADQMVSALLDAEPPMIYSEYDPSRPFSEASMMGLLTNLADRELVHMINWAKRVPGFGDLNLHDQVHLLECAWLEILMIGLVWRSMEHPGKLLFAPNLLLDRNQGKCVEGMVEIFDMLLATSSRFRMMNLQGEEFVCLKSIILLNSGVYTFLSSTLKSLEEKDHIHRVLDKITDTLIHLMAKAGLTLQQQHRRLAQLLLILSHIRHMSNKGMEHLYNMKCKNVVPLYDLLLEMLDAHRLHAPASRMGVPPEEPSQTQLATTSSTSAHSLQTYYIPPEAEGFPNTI
# Method in brief: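 Filter radiodetection of radioligand displacement from extracted receptor protein, measured 18 h post-dose. Single 25 uM concentration in duplicate initially, with concentration-series follow-up. Binding loss fitted relative to DMSO.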
# [2] = target: Estrogen receptor beta (Homo sapiens) (UniProt Q92731); assay: OT_ER_ERbERb_1440: Odyssey Thera (OT) 24-hour HEK293T Protein-Complementation Assay for Estrogen Receptor-beta/-beta Homodimer (AID 2283380);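 note: fluorescence gain from ER beta LBD homodimer complementation read by laser scanning cytometry; scored as signal increase over DMSO baseline for both agonists and antagonists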
# Chain of Estrogen receptor beta (Homo sapiens) (Q92731 whole entry, looked up, the tested form may be a part): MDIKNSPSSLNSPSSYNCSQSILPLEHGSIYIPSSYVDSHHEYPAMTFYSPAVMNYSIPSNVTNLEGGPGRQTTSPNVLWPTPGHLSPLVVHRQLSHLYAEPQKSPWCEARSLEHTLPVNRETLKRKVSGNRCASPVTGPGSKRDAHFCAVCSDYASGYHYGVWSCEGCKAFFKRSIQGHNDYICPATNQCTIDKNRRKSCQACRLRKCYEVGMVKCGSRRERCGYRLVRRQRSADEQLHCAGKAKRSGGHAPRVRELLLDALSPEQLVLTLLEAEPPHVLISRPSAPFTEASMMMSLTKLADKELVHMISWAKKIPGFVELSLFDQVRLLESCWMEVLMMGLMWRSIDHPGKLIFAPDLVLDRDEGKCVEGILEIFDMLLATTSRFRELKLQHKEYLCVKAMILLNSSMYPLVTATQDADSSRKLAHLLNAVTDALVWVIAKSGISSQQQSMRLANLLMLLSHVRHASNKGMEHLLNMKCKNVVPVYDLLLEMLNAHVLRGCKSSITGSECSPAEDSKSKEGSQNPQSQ
# Method in brief: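 Fluorescence increase, nuclear for agonists or whole-cell for antagonists, relative to DMSO vehicle, quantified by laser scanning cytometer after fixation and Draq5 staining. Readout from 24 h treatment of HEK293T cells carrying complementation-paired ER beta LBD (aa 310-547).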
# [3] = target: rat Serotonin Transporter (SERT), Slc6a4 (gene 25553) (UniProt P31652); assay: NVS_TR_rSERT: NovaScreen (NVS) Transporter Assay for rat Serotonin Transporter (SERT) (AID 2283375)
# Chain of rat Serotonin Transporter (SERT), Slc6a4 (gene 25553) (P31652 whole entry, looked up): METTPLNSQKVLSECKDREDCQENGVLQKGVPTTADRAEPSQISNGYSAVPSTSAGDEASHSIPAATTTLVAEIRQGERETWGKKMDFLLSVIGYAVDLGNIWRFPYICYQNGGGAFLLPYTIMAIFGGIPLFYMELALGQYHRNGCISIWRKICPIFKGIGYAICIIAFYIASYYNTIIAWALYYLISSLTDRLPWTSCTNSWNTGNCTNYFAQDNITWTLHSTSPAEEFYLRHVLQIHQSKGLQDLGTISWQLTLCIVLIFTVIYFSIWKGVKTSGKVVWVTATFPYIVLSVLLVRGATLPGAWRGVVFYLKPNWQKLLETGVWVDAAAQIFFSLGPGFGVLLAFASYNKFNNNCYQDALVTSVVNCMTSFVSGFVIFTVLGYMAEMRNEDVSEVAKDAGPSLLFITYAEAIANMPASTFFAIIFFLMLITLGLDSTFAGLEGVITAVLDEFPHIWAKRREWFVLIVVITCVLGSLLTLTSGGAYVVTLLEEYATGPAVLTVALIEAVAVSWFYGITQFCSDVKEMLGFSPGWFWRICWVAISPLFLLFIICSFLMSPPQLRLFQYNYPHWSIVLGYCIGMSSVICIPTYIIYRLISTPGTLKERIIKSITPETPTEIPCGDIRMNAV
# Method in brief: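 Radioligand binding with competitive displacement on rat forebrain membrane preparations, counted by filtration and scintillation after 1 h. Primary single-point duplicates at 25 uM; active chemicals followed up in concentration-response. DMSO served as baseline.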
# [4] = target: human Norepinephrine Transporter (NET), SLC6A2 (gene 6530) (UniProt P23975); assay: NVS_TR_hNET: NovaScreen (NVS) Transporter Assay for human Norepinephrine Transporter (NET) (AID 2283377);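 note: cell-free membrane protein extracted from CHO cells expressing human NET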;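 for AC50: displacement of radioligand from human NET seen as loss of scintillation signal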
# Chain of human Norepinephrine Transporter (NET), SLC6A2 (gene 6530) (P23975 whole entry, looked up): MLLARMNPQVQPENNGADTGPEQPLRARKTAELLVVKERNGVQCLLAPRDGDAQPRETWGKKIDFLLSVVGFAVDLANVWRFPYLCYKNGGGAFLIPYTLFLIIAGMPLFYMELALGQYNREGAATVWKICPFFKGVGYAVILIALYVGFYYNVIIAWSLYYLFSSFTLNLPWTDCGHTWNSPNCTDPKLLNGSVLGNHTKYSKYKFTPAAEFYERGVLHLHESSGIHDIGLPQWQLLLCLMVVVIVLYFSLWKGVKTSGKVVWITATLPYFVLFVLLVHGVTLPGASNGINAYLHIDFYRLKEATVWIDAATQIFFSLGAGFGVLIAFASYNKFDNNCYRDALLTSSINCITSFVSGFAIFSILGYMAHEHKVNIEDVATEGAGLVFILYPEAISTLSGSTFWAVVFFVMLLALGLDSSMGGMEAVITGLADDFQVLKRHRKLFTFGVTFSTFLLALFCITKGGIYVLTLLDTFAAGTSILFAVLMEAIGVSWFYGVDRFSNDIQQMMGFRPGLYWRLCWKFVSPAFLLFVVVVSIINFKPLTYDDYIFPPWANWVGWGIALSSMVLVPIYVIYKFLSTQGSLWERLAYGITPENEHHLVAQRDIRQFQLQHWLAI
# Method in brief: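 Scintillation counts of filter-retained radioligand served as the readout, taken 1 h post-dosing in a cell-free CHO-derived system. Test chemicals ran first at 25 uM in duplicate; confirmed hits were retested across concentrations.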
# [5] = target: Estrogen receptor (Homo sapiens) (UniProt P03372); assay: OT_ERa_GFPERaERE_0480: Odyssey Thera (OT) 8-hour HeLa Transcription Induction Assay for Estrogen Receptor (AID 2283381; active = hit-call score of the fitted dose curve at least 0.9, where 1 is the maximum; inactive = score below 0.9)
# Chain of Estrogen receptor (Homo sapiens) (P03372 whole entry, looked up): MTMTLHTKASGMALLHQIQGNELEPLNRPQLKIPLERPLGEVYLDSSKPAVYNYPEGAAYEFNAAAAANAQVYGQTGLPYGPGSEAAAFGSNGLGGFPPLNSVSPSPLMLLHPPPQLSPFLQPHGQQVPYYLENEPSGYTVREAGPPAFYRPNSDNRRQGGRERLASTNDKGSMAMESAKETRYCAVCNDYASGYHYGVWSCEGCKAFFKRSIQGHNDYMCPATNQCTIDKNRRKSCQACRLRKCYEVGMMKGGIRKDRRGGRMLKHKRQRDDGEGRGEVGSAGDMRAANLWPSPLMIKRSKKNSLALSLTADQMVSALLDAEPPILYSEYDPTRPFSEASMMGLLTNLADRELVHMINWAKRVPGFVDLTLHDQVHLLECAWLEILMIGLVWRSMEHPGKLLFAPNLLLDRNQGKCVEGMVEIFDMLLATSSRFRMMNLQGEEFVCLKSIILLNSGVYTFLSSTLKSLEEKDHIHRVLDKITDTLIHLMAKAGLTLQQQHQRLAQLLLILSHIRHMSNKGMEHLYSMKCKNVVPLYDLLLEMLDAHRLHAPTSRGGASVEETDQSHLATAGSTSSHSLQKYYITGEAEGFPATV
# Method in brief: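 HeLa cells expressing GFP reporter under estrogen response element, imaged 8 h after dosing. GFP induction quantified by high-content fluorescence microscopy image analysis; gain of signal fitted versus DMSO.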
# [6] = target: Agonist Androgen Response Element (ARE), AR (gene 367) (UniProt P10275); assay: OT_AR_ARELUC_AG_1440: Odyssey Thera (OT) 24-hour CHO-K1 Luciferase Assay for Agonist Androgen Response Element (ARE) (AID 2283379)
# Chain of Agonist Androgen Response Element (ARE), AR (gene 367) (P10275 whole entry, looked up): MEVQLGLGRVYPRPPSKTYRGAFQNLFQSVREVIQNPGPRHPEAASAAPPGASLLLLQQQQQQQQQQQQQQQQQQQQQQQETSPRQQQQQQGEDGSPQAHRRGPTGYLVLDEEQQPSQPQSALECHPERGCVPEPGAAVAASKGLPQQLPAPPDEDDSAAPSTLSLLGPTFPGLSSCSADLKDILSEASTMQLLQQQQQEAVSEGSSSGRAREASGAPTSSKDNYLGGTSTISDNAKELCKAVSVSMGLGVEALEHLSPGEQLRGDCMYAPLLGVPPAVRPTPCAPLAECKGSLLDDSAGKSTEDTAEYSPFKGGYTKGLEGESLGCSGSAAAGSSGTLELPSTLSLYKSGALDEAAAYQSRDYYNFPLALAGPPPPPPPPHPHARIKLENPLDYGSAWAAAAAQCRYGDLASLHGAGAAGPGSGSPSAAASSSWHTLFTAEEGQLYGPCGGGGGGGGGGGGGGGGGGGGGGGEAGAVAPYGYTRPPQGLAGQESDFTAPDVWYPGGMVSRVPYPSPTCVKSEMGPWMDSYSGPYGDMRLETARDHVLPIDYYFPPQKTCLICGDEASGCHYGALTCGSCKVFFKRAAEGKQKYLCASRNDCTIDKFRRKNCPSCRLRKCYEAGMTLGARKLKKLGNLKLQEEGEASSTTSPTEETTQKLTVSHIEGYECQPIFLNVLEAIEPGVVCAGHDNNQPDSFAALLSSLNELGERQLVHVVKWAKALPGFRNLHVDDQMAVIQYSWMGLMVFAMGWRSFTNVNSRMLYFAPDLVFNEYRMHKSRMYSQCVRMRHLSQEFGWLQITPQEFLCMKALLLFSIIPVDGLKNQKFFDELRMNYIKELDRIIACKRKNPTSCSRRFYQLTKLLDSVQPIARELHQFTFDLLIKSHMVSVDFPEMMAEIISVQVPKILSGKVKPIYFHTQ
# Method in brief: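 Agonist mode, 24 h exposure in CHO-K1 ARE-luciferase cells; values reflect luminescence induction over vehicle.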
# [7] = target: human Dopamine Transporter (DAT), SLC6A3 (gene 6531) (UniProt Q01959); assay: NVS_TR_hDAT: NovaScreen (NVS) Transporter Assay for human Dopamine Transporter (DAT) (AID 2283374);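 note: activity means loss of bound radioligand signal relative to DMSO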
# Chain of human Dopamine Transporter (DAT), SLC6A3 (gene 6531) (Q01959 whole entry, looked up): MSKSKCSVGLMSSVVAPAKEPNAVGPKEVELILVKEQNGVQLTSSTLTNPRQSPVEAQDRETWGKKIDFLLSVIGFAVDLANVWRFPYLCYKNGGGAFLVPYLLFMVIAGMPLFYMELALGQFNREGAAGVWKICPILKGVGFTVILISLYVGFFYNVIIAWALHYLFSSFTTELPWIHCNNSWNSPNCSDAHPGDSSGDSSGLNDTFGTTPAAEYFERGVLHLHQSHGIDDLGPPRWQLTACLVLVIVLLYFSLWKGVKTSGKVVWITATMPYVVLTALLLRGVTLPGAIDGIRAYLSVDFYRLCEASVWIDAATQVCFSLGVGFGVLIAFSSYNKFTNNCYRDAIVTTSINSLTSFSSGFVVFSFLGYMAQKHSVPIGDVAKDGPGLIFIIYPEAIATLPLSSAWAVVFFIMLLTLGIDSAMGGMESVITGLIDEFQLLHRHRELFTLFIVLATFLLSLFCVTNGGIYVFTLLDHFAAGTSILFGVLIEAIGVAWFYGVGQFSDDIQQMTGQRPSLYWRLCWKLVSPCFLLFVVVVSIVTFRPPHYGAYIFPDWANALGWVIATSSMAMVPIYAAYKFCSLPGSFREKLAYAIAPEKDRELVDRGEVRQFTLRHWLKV
# Method in brief: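 Test chemicals were first screened in duplicate at 25 uM, with actives retested as concentration series. Displacement of a specific radioligand from cell-free human dopamine transporter was measured after 1 h by filtration and scintillation counting.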
structure (smiles),measurement,setting,value
CC(C)(C)c1cc(/C=C2\SC(N)=NC2=O)cc(C(C)(C)C)c1O,outcome,[1],inactive
same,outcome,[2],inactive
C[C@]12CC[C@@H]3c4ccc(O)cc4CC[C@H]3[C@@H]1CCC2=O,AC50,[3],4.96 µM (active)
same,AC50,[1],7.03 nM (active) [middle of 4 runs]
same,outcome,[1],inactive
Clc1ccccc1C(c1ccccc1)(c1ccccc1)n1ccnc1,outcome,[4],inactive
same,outcome,[1],inactive
same,outcome,[2],inactive
same,AC50,[5],79 µM (active)
Cc1ccc(C(C)C)cc1,outcome,[6],inactive
same,outcome,[5],inactive
CN1C(=O)CC[C@H]1c1cccnc1,outcome,[2],inactive
CO[C@H]1/C=C/O[C@@]2(C)Oc3c(C)c(O)c4c(O)c(c(/C=N/N5CCN(C)CC5)c(O)c4c3C2=O)NC(=O)/C(C)=C\C=C\[C@H](C)[C@H](O)[C@@H](C)[C@@H](O)[C@@H](C)[C@H](OC(C)=O)[C@@H]1C,outcome,[2],inactive
O=C(OCCCCCCOC(=O)c1ccccc1)c1ccccc1,outcome,[4],inactive
same,outcome,[5],inactive
COc1cccc([C@H](O)C2CCN(CCc3ccc(F)cc3)CC2)c1OC,AC50,[3],8.09 µM (active)
same,outcome,[2],inactive
CC/C(=C(/CC)c1ccc(O)cc1)c1ccc(O)cc1,AC50,[7],16.2 µM (active)
same,outcome,[4],inactive
CCCCCCCCN(C)CCCCCCCC,outcome,[1],inactive
same,outcome,[6],inactive
Cc1occc1C(=O)Nc1ccc(C(=O)N2CCC(F)(F)/C(=C\C(=O)N3CCC(N4CCCCC4)CC3)c3ccccc32)cc1,outcome,[6],inactive
same,outcome,[2],inactive
CCN(CC)C(=O)c1cc(S(=O)(=O)Cc2ccccc2)c(N2CCC(c3ccccc3)CC2)cc1N(CC)CCN(C)C,AC50,[7],5.63 µM (active)
same,AC50,[4],10.4 µM (active)
same,AC50,[1],2.54 µM (active)
same,outcome,[2],inactive
same,outcome,[5],inactive
CC(=O)N1CCN(c2ccc(OC[C@H]3CO[C@](Cn4ccnc4)(c4ccc(Cl)cc4Cl)O3)cc2)CC1,AC50,[7],11.2 µM (active)
same,AC50,[4],9.91 µM (active)
same,outcome,[1],inactive
same,outcome,[2],inactive
O=c1ccc2ccccc2o1,outcome,[2],inactive
Cc1cn([C@H]2C[C@H](N=[N+]=[N-])[C@@H](CO)O2)c(=O)[nH]c1=O,outcome,[4],inactive
Cc1cc2c(cc1C(F)(F)F)N(C(=O)Nc1ccc(Oc3cccnc3C)nc1)CC2,outcome,[2],inactive
same,outcome,[5],inactive
CCCCCCCCCCCO,outcome,[1],inactive
same,outcome,[2],inactive
same,outcome,[5],inactive
CCCCOC(=O)CC(CC(=O)OCCCC)(OC(C)=O)C(=O)OCCCC,outcome,[2],inactive
CC[C@@H]1C[C@H](N(Cc2cc(C(F)(F)F)cc(C(F)(F)F)c2)C(C)=O)c2cc(C(F)(F)F)ccc2N1C(=O)OC(C)C,outcome,[2],inactive
same,outcome,[5],inactive
CCCCCCCCCCCCO,outcome,[2],inactive
CCCC(=O)OCCC(C)C,outcome,[6],inactive
O=c1[nH]sc2ccccc12,AC50,[7],21.4 µM (active)
same,outcome,[2],inactive
COCC(C)OCC(C)OCC(C)O (stereo not given),outcome,[6],inactive
same,outcome,[2],inactive
CCO[Si](CCCNC(N)=O)(OCC)OCC,outcome,[2],inactive
OC12N=C(c3ccccc3)SC1Cc1cc(Cl)ccc12 (stereo not given),outcome,[2],inactive
